Source: PubChem BioAssay (NCI)
Several values for one entry are separate records, joined by “and”; a condition that tells them apart may be missing. Equal entries are not always repeated. This is part of a sample that, as a whole, favours compounds with a hit. Of some 83,000 tested, about 20% had one in any assay.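 Interpretation: 100, growth as untreated; towards 0, rising growth inhibition; 0, no net growth; 0 to -100, cell death. Compounds scoring below 10 were considered active.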 Activity calls are given as the source filed them.

Tests used:
Assay in all cases: NCI-60 one-dose screen, 48 h (100 = growth as untreated, 0 = no growth, -100 = all killed)
Conditions in all cases: 10 µM unless noted
[1] = test system: NCI-H23 lung
[2] = test system: NCI-H226 lung
[3] = test system: NCI-H322M lung
[4] = test system: HOP-62 NSCLC
[5] = test system: NCI-H460 lung
[6] = test system: HOP-92 NSCLC
[7] = test system: NCI-H522 lung
[8] = test system: A549/ATCC NSCLC
[9] = test system: 786-0 renal
[10] = test system: COLO 205 colon

Measured: growth

CN1CCN(c2ccc(Nc3nc(NCCCNS(=O)(=O)c4ccccc4)c4sccc4n3)cc2)CC1
inactive: [1] 90.6% | [2] 111% | [3] 80.3% | [4] 105% | [5] 36.9% | [6] 59.2% | [7] 44.8% | [8] 62% | [10] 49.2%
active: [9] 7.25%

O=C(/C=C/c1csc(Br)n1)NO
inactive: [1] 38.4% | [2] 82.9% | [3] 33.1% | [4] 35.5% | [5] 25.7% | [8] 23.5% | [9] 52.3% | [10] 11.6%
active: [6] -2.53% | [7] 7.37%

Cc1ccc(/C(N)=N/C(N)=N/c2nc3ccccc3s2)cc1
inactive: [1] 48.9% | [2] 63.2% | [3] 91.3% | [5] 75.7% | [6] 122% | [7] 100% | [8] 19.6% | [9] 109% | [10] 120%
active: [4] -42.4%

Cc1ccccc1Nc1nc(SC(C)C)nc(-c2ccccc2)c1C#N
inactive: [1] 31.7% | [2] 81.1% | [3] 70% | [4] 37% | [5] 45.5% | [6] 64.5% | [7] 73% | [8] 102% | [9] 10.6% | [10] 119%

O=C(/C=C/c1cc(Cl)ccc1Cl)Nc1ncc(Cc2ccc(Cl)cc2)s1
inactive: [1] 16.7% | [2] 26.1% | [3] 33.5% | [8] 12.3%
active: [4] 1.25% | [5] 0.165% | [6] -10.6% | [7] -33.7% | [9] 0.237% | [10] -45.2%

CCC(=C(c1ccc(OCCN(C)C)cc1)c1ccc(OCCN(C)C)cc1)c1ccc(Cl)cc1
inactive: [1] 21.9% | [2] 21.7%
active: [3] 5.04% | [4] -65.7% | [5] -64.8% | [6] -5.13% | [7] -48.3% | [8] -72.3% | [9] -80.7% | [10] -67.3%

CN1CCN(c2ccc(Nc3nc(NCCNC(=O)c4ccc(F)cc4)c4sccc4n3)cc2)CC1
inactive: [1] 74.2% | [2] 91.1% | [3] 81.7% | [4] 99.4% | [5] 84.5% | [6] 50.1% | [7] 68.1% | [8] 77.9% | [9] 52.3% | [10] 44.3%

O=C1Nc2cc(Cl)ccc2/C1=C\c1ccc(OCc2ccccc2)cc1
inactive: [1] 94.3% | [2] 92.9% | [3] 99.5% | [4] 96.2% | [5] 104% | [6] 109% | [7] 99.8% | [8] 105% | [9] 105% | [10] 110%

CN1c2ccccc2Sc2cc(/C=N/Nc3ccnc4cc(Cl)ccc34)ccc21
inactive: [1] 91.6% | [2] 90.5% | [3] 107% | [4] 96.6% | [5] 104% | [6] 82.1% | [7] 99.2% | [8] 83.3% | [9] 89.3% | [10] 101%

C=C(C)[C@@H]1CC[C@]2(C(=O)N3CCN(C)CC3)CC[C@]3(C)[C@H](CC[C@@H]4[C@@]5(C)CC[C@H](OP(=O)(OCC)OCC)C(C)(C)[C@@H]5CC[C@]43C)[C@@H]12
inactive: [1] 83.1% | [2] 75.8% | [3] 101% | [4] 96.2% | [5] 91.3% | [6] 63.8% | [7] 81.7% | [8] 75.6% | [9] 70.3% | [10] 90.8%

O=C(Nc1ccc(N=Cc2c(O)[nH]c3ccccc23)cc1)Nc1ccc(S(=O)(=O)Nc2ncccn2)cc1
inactive: [1] 27.1% | [2] 96.7% | [3] 114% | [4] 99% | [5] 104% | [6] 94.2% | [7] 95% | [8] 101% | [9] 100% | [10] 125%

O=S(=O)(NCCCNc1nccc(-c2[nH]c(-c3ccccc3)nc2-c2ccc(F)c(O)c2)n1)c1ccccc1
inactive: [1] 96.5% | [2] 99.4% | [3] 117% | [4] 120% | [5] 87.3% | [6] 105% | [7] 91.2% | [8] 98.3% | [9] 113% | [10] 95.5%

O=C(NCCNc1cc(-c2cn(-c3ccccc3)nc2-c2cccc(O)c2)ccn1)Nc1cc(C(F)(F)F)cc(C(F)(F)F)c1
inactive: [1] 98.1% | [2] 85% | [3] 86.5% | [4] 95% | [5] 102% | [6] 89.6% | [7] 92.2% | [8] 96.5% | [9] 99% | [10] 107%

CCCCN1C(=O)/C(=c2\sc3n(c2=O)C2C(NN=3)N(CC)C(=O)N2CC)c2cccc(C)c21 (stereo not given)
inactive: [1] 49.7% | [2] 36.6% | [3] 52.7% | [4] 46.8% | [5] 18.8% | [6] 71.1% | [7] 39.4% | [8] 57.1% | [9] 63.3% | [10] 24.6%

O=C1[C@@H]2Cc3c([nH]c4ccccc34)[C@@H](c3ccc(Cl)cc3)N2C(=O)CN1C1CCN(Cc2c(F)cccc2F)CC1
inactive: [1] 48.8% | [2] 60.6% | [3] 66.2% | [4] 54.1% | [5] 22.5% | [7] 36.7% | [8] 31.6% | [9] 45.2%
active: [6] -0.363% | [10] 7.17%

Cc1[nH]c(C(=O)Nc2ccc(C(N)=O)cc2N2CCOC(C)C2)c(Cl)c1Cl (stereo not given)
inactive: [1] 96.2% | [2] 89.9% | [3] 95.1% | [4] 98.4% | [5] 102% | [6] 107% | [7] 95.1% | [8] 99.6% | [9] 92.9% | [10] 124%

COc1ccc(-c2c(C(N)=O)c(N)n(Cc3nc4ccccc4[nH]3)c(=O)c2C#N)c(OC)c1
inactive: [1] 93.1% | [2] 94.5% | [3] 97.3% | [4] 94.9% | [5] 105% | [6] 101% | [7] 95.2% | [8] 102% | [9] 103% | [10] 117%

Brc1cc(-c2cc(-c3ccc4c(c3)OCCO4)[nH]n2)cs1
inactive: [1] 52.2% | [2] 74% | [3] 70.8% | [4] 61% | [5] 24.1% | [6] 65.2% | [7] 29.6% | [8] 42.8% | [9] 79.2% | [10] 57.8%

Clc1ccc2c(N/N=C/c3c[nH]c4ccccc34)ccnc2c1
active: [1] -88.2% | [2] -52.1% | [3] -89.9% | [4] -75.1% | [5] -87.2% | [6] -88.7% | [7] -77.6% | [8] -24.3% | [9] -89.8% | [10] -85.4%

O=C(CCCCCC/C=C\c1csc(Br)n1)NO
inactive: [1] 95.2% | [2] 96.8% | [3] 100% | [4] 88.9% | [5] 85.8% | [6] 102% | [7] 65.6% | [8] 91.9% | [9] 104% | [10] 95%

COc1cc(C(=O)c2cc(C(C)=O)c3c(C)cccn23)cc(OC)c1OC
inactive: [1] 101% | [2] 89.9% | [3] 98.5% | [4] 99.5% | [5] 102% | [6] 110% | [7] 90.2% | [8] 104% | [9] 91% | [10] 110%

COc1cc(-c2nc(-c3ccccc3)[nH]c2-c2ccnc(NCCCNS(=O)(=O)c3ccc(C(F)(F)F)cc3)n2)ccc1Cl
inactive: [1] 30.8% and 57% | [2] 36.2% and 51.7% | [3] 82.2% and 76.4% | [4] 88.3% and 55.4% | [5] 14.3% and 26.7% | [6] 41.3% and 49.4% | [7] 60.6% and 26.8% | [8] 31% and 29.3% | [9] 33.3% and 35.6% | [10] 48.8% and 11.1%

O=C(COc1ccc(/C=C2\C(=O)Nc3cc(Cl)ccc32)cc1)Nc1ccc(Cl)cc1
inactive: [1] 79.9% | [2] 79.1% | [3] 74.4% | [4] 76.7% | [5] 73.4% | [6] 90.8% | [7] 45.7% | [8] 68.8% | [9] 90.7% | [10] 81.3%
